In ChEMBL document CHEMBL1961873, “Compounds: GSK PKIS; Assays: Nanosyn kinase panel” (2012):

Biological target: Ephrin type-A receptor 2 (Homo sapiens) (UniProt P29317)
Settings: at 0.1 µM

Chain of Ephrin type-A receptor 2 (Homo sapiens) (P29317 whole entry): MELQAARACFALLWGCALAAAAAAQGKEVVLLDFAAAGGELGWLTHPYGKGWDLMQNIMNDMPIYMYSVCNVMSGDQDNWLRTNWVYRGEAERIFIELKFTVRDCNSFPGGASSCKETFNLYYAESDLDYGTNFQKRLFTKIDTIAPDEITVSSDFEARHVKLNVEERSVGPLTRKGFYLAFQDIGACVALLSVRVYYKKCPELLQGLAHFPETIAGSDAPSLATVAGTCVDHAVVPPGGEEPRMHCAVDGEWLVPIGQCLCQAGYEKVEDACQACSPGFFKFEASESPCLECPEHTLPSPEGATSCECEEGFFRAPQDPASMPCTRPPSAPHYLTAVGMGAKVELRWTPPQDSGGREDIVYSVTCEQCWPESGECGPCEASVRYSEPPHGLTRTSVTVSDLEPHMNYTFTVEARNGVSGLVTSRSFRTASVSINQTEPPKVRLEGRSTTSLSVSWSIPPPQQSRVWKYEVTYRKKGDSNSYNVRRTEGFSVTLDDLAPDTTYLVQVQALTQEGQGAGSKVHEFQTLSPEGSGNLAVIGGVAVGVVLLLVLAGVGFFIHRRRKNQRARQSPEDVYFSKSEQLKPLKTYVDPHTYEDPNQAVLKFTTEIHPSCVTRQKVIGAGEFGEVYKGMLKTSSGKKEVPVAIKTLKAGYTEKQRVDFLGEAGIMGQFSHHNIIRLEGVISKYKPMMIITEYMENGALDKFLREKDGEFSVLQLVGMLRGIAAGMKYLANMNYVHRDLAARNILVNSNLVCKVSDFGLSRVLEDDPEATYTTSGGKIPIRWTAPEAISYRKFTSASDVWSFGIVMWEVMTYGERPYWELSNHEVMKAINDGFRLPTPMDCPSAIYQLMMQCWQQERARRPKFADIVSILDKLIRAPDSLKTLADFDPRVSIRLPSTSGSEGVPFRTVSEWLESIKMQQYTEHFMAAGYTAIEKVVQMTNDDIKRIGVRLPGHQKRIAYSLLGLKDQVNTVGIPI

Row | Compound | inhibition [%]
1 | NC(=O)c1sc(-n2cnc3ccc(C(F)(F)F)cc32)cc1OCc1ccccc1Br | -2.06
2 | CCOc1ccc2c(-c3ccnc(Nc4cccc(C(F)(F)F)c4)n3)cnn2n1 | 1.2
3 | COc1ccc(-c2cc(-c3c[nH]nc3-c3ccccn3)ccn2)cc1 | 2.38
4 | CCn1c(-c2nonc2N)nc2ccccc21 | -0.14
5 | Cc1cccc(Nc2ncc(-c3ccccc3)o2)c1 | 2.27
6 | Nc1nc(-c2ccc(F)cc2)c(-c2ccc3ncccc3n2)s1 | 0.69
7 | COc1cc(N2CCN(C(C)C)CC2)ccc1Nc1nc(Nc2ccc(F)cc2C(N)=O)c2cc[nH]c2n1 | 0.87
8 | c1ccc(-c2nc3n(c2-c2ccc4c(c2)OCO4)CCC3)nc1 | -2.56
9 | Fc1ccc(-c2nn3ccccc3c2-c2ccncc2)cc1 | -1.52
10 | CN(C)CCOc1ccc(-c2nc(-c3ccncc3)c(-c3ccc4c(c3)CC/C4=N\O)[nH]2)cc1 | 1.49
11 | COC(=O)Nc1nc2ccc(Oc3ccc(NC(=O)Nc4cccc(Cl)c4)cc3)cc2[nH]1 | 7.68
12 | N#Cc1c(NC(=O)CN2CCOCC2)sc2c1CCCC2 | 1.79
13 | O=C(O[C@H]1CN[C@H](C#Cc2cc3ncnc(Nc4ccc(Cc5ccccc5)cc4)c3s2)C1)N1CCOCC1 | -0.49
14 | CC(C)(CO)CNC(=O)c1ccc2c(c1)/C(=N/Nc1ccc(S(N)(=O)=O)cc1)C(=O)N2 | -2.4
15 | CS(=O)(=O)CCNCc1coc(-c2ccc3ncnc(Nc4ccc(OCc5ccccc5)cc4)c3c2)c1 | 2.56
16 | CC(=O)Nc1cccc(C#Cc2cncnc2Nc2ccc(OCc3cccc(F)c3)c(Cl)c2)c1 | 4.33
17 | COc1cc2ncn(-c3cc(OCc4ccccc4C(F)(F)F)c(C(=O)N(C)C)s3)c2cc1OC | -1.69

Row | Compound | inhibition [%]
18 | NS(=O)(=O)c1ccc(Nc2ncc(-c3ccccc3)o2)cc1 | 2.66
19 | Nc1nc(-c2cccc(Cl)c2)c(-c2ccc3ncccc3n2)s1 | 0.6
20 | CCn1cc(-c2ccnc3[nH]ccc23)c(-c2cccc(NC(=O)Nc3ccc(OCc4ccccc4)cc3)c2)n1 | 1.83
21 | Fc1cccc(COc2ccc(Nc3ncnc4sc(-c5ccco5)cc34)cc2Cl)c1 | 2.14
22 | N#Cc1c(NC(=O)c2ccc(F)cc2)sc2c1CCCC2 | -2.58
23 | COc1cccc(-n2ncc3c(N/N=C/c4ccc(F)cc4)ncnc32)c1 | 4.28
24 | c1cc(-c2cnn3nc(N4CCOCC4)ccc23)nc(NC2CC2)n1 | 2.12
25 | CCn1c(-c2nonc2N)nc2c(C#CC(C)(C)O)nc(OC[C@H](N)c3ccccc3)cc21 | 0.4
26 | Nc1ncc(-c2cccc(S(N)(=O)=O)c2)c2scc(-c3ccc(F)c(Cl)c3)c12 | 41
27 | O=C(Nc1n[nH]c2cc(-c3ccc(F)cc3)ccc12)C1CC1 | -2.34
28 | CC(=O)NCc1cccc(C#Cc2cncnc2Nc2ccc(OCc3cccc(F)c3)c(Cl)c2)c1 | -3.31
29 | CNC(=O)c1cccc(C#Cc2cncnc2Nc2ccc(OCc3cccc(F)c3)c(Cl)c2)c1 | 2.11
30 | COc1cccc(-c2c[nH]c3c(N/N=C/c4ccncc4)ncnc23)c1 | 3.62
31 | [O-][S+]1CCN(Cc2ccc(-c3ccc4ncnc(Nc5ccc(OCc6cccc(F)c6)c(Cl)c5)c4c3)o2)CC1 | 1.19
32 | CCN(CC)S(=O)(=O)c1ccc(OC)c(Nc2ncc(-c3ccccc3)o2)c1 | 4.36
33 | CCCN(CCS(C)(=O)=O)Cc1ccc(-c2ccc3ncnc(Nc4ccc(OCc5cccc(F)c5)c(Cl)c4)c3c2)o1 | -2.13
34 | COc1cc2c(cc1Nc1nc(Nc3ccsc3C(N)=O)c3cc[nH]c3n1)N(C(=O)CN(C)C)CCC2(C)C | 1.53

Biological target: Ephrin type-A receptor 2 (Homo sapiens) (UniProt P29317)
Settings: at 1 µM

Row | Compound | inhibition [%]
35 | NC(=O)c1sc(-n2cnc3ccc(C(F)(F)F)cc32)cc1OCc1ccccc1Br | -1.67
36 | CCOc1ccc2c(-c3ccnc(Nc4cccc(C(F)(F)F)c4)n3)cnn2n1 | 0.67
37 | COc1ccc(-c2cc(-c3c[nH]nc3-c3ccccn3)ccn2)cc1 | 1.07
38 | CCn1c(-c2nonc2N)nc2ccccc21 | 0.64
39 | Cc1cccc(Nc2ncc(-c3ccccc3)o2)c1 | 1.53
40 | Nc1nc(-c2ccc(F)cc2)c(-c2ccc3ncccc3n2)s1 | 0.59
41 | COc1cc(N2CCN(C(C)C)CC2)ccc1Nc1nc(Nc2ccc(F)cc2C(N)=O)c2cc[nH]c2n1 | -0.92
42 | c1ccc(-c2nc3n(c2-c2ccc4c(c2)OCO4)CCC3)nc1 | -2.85
43 | Fc1ccc(-c2nn3ccccc3c2-c2ccncc2)cc1 | -1.41
44 | CN(C)CCOc1ccc(-c2nc(-c3ccncc3)c(-c3ccc4c(c3)CC/C4=N\O)[nH]2)cc1 | 0.74
45 | COC(=O)Nc1nc2ccc(Oc3ccc(NC(=O)Nc4cccc(Cl)c4)cc3)cc2[nH]1 | 41.2
46 | N#Cc1c(NC(=O)CN2CCOCC2)sc2c1CCCC2 | 1.43
47 | O=C(O[C@H]1CN[C@H](C#Cc2cc3ncnc(Nc4ccc(Cc5ccccc5)cc4)c3s2)C1)N1CCOCC1 | -1.09
48 | CC(C)(CO)CNC(=O)c1ccc2c(c1)/C(=N/Nc1ccc(S(N)(=O)=O)cc1)C(=O)N2 | -2.69
49 | CS(=O)(=O)CCNCc1coc(-c2ccc3ncnc(Nc4ccc(OCc5ccccc5)cc4)c3c2)c1 | 0.15
50 | CC(=O)Nc1cccc(C#Cc2cncnc2Nc2ccc(OCc3cccc(F)c3)c(Cl)c2)c1 | 2.42
51 | COc1cc2ncn(-c3cc(OCc4ccccc4C(F)(F)F)c(C(=O)N(C)C)s3)c2cc1OC | -2.94

Row | Compound | inhibition [%]
52 | NS(=O)(=O)c1ccc(Nc2ncc(-c3ccccc3)o2)cc1 | 3.5
53 | Nc1nc(-c2cccc(Cl)c2)c(-c2ccc3ncccc3n2)s1 | 0.92
54 | CCn1cc(-c2ccnc3[nH]ccc23)c(-c2cccc(NC(=O)Nc3ccc(OCc4ccccc4)cc3)c2)n1 | 0.05
55 | Fc1cccc(COc2ccc(Nc3ncnc4sc(-c5ccco5)cc34)cc2Cl)c1 | 1.92
56 | N#Cc1c(NC(=O)c2ccc(F)cc2)sc2c1CCCC2 | -2.61
57 | COc1cccc(-n2ncc3c(N/N=C/c4ccc(F)cc4)ncnc32)c1 | 5.62
58 | c1cc(-c2cnn3nc(N4CCOCC4)ccc23)nc(NC2CC2)n1 | 0.18
59 | CCn1c(-c2nonc2N)nc2c(C#CC(C)(C)O)nc(OC[C@H](N)c3ccccc3)cc21 | -0.31
60 | Nc1ncc(-c2cccc(S(N)(=O)=O)c2)c2scc(-c3ccc(F)c(Cl)c3)c12 | 89.7
61 | O=C(Nc1n[nH]c2cc(-c3ccc(F)cc3)ccc12)C1CC1 | -1.62
62 | CC(=O)NCc1cccc(C#Cc2cncnc2Nc2ccc(OCc3cccc(F)c3)c(Cl)c2)c1 | -4.19
63 | CNC(=O)c1cccc(C#Cc2cncnc2Nc2ccc(OCc3cccc(F)c3)c(Cl)c2)c1 | -0.11
64 | COc1cccc(-c2c[nH]c3c(N/N=C/c4ccncc4)ncnc23)c1 | 14.6
65 | [O-][S+]1CCN(Cc2ccc(-c3ccc4ncnc(Nc5ccc(OCc6cccc(F)c6)c(Cl)c5)c4c3)o2)CC1 | 0.52
66 | CCN(CC)S(=O)(=O)c1ccc(OC)c(Nc2ncc(-c3ccccc3)o2)c1 | 2.14
67 | CCCN(CCS(C)(=O)=O)Cc1ccc(-c2ccc3ncnc(Nc4ccc(OCc5cccc(F)c5)c(Cl)c4)c3c2)o1 | -0.4
68 | COc1cc2c(cc1Nc1nc(Nc3ccsc3C(N)=O)c3cc[nH]c3n1)N(C(=O)CN(C)C)CCC2(C)C | 0.81
